# Test results as given in PubChem BioAssay AID2685 (National Center for Advancing Translational Sciences (NCATS), 2010).
# The whole screen tested about 320,000 compounds, of which about 2,100 (0.66%) were called active. Not shown: some 53% with an inconclusive outcome. The call rests on the fitted dose curve; in most records, active means well fitted inhibition curve with a large enough effect in the signal ratio, with a control signal flat (not every such curve was filed as active); inconclusive means small, poorly fitted or top-dose-only effect, or effect the other way, or a change in a side signal; inactive means flat fitted curve, though single readings scatter; the % refers to the signal ratio. Only a selection was taken, and actives are over-represented in it overall.
# Experiment: qHTS Assay for Lipid Storage Modulators in Drosophila S3 Cells;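 on cell number change: cells counted by Cell Tracker Red CMTPX staining in the red channel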; on lipid storage change, negative = inhibition: on the % scale 0 is the no-effect control and ±100 the full control effect
# Settings: BODIPY lipid droplet fluorescence, 18-24 h, cells fed with added oleic acid; cell number change: measured here: cell count max response; series mostly up to 46.1 µM; lipid storage change, negative = inhibition: at the top concentration
# Summary of the method: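 Drosophila S3 cells got compounds at several concentrations plus oleic acid (400 uM solution). Laser-scanning cytometry with 488 nm excitation read lipid droplets at 500-530 nm and cells at 575-640 nm. Percent activity was relative to 20 uM Triacsin C.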
# Potency means the concentration at half of the fitted maximal effect.
SMILES,"lipid storage change, negative = inhibition",cell number change [%],outcome,Potency
N#Cc1c(Cl)nc(SCc2ccccc2)nc1-c1ccccc1,-0.854% (inactive),-2.68,–,–
Cc1nc(Cl)sc1C(=O)Nc1ccc(C(C)(C)C)cc1,–,1.1,–,7.31 µM (active)
O=S(=O)(Nc1cccc(-n2cnnn2)c1)c1ccccc1,–,-16.7,inactive,–
O=C(Nc1cccc(O)c1)c1ccccc1,–,–,inactive,–
CS(=O)(=O)c1ccc(C(=O)NC2CCCCC2)cc1,19.9% (inactive),6.12,–,–
C#CCN(C(=O)c1ccc(OC)c(OC2CCN(C(C)C)CC2)c1)C1CCCCC1,14.3% (inactive),13.3,–,–
CN(Cc1ccccc1)c1nc2c(c(=O)[nH]c(=O)n2C)n1C,–,-14.1,inactive,–
COc1ccc(N(C)S(=O)(=O)c2cccc(C(=O)NCC(c3ccco3)N3CCCC3)c2)cc1 (stereo unspecified),13.3% (inactive),8.75,–,–
COc1ccc(NC(=O)CC2C(=O)NCCN2C(=O)Nc2ccc(C(F)(F)F)cc2)cc1 (stereo unspecified),0.561% (inactive),12.2,–,–
CC(=O)Nc1ccccc1/C=C/c1ccc2c(C)cc(C)c(O)c2n1,14.1% (inactive),8.64,–,–
Cc1nc(C)n(C(C)CC(=O)O)n1 (stereo unspecified),-5.06% (inactive),-20,–,–
O=C(NC1=NCCS1)c1cccc(NC(=O)c2ccco2)c1,–,–,inactive,–
CCOC(=O)c1c(C)[nH]c(C=C2C(=O)CCCC2=O)c1O,-2.52% (inactive),-4.56,–,–
CC1CCN(C(CNS(=O)(=O)c2ccccc2)c2ccccc2)CC1 (stereo unspecified),–,12.1,–,0.461 µM (active)
CN=C1S/C(=C\c2c(OC)cc(OC)cc2OC)C(=O)N1C,–,-1.21,–,0.58 µM (active)
Cc1cc(C(=O)COC(=O)/C=C/c2cccc(Br)c2)c(C)n1C,–,–,inactive,–
CC(C)=CCN1CCN(Cc2cnc(N3CCOCC3)s2)CC1CCO (stereo unspecified),–,-26.5,–,13 µM (active)
COc1cccc(N2CCN(c3nc(C)cc(=O)[nH]3)CC2)c1,-16.9% (inactive),15.9,–,–
Cc1nonc1C(=O)N/N=C/c1cc2c(cc1Br)OCO2,-3.58% (inactive),13,–,–
CS(=O)(=O)Nc1cccc(C2=NN(S(=O)(=O)c3ccccc3)C(c3ccco3)C2)c1 (stereo unspecified),0.748% (inactive),-5.75,–,–
CC(=O)NCCc1ccc(S(=O)(=O)N2CCOCC2)cc1,–,-15.6,–,18.4 µM (active)
O=C(NCCN1CCOCC1)c1sc2ccccc2c1Cl,–,-1.8,inactive,–
O=C(NC1CCCCC1)c1cccnc1C(=O)O,-6.71% (inactive),-11.4,–,–
CCOc1ccc(-n2ccnc(SCC(=O)NCCc3ccccc3)c2=O)cc1,22.2% (inactive),-8.43,–,–
COC(=O)c1ccc(N2CCN(c3ccccc3)CC2)c(N)c1,0.528% (inactive),6.3,–,–

SMILES,"lipid storage change, negative = inhibition",cell number change [%],outcome,Potency
Cc1cccc(C)c1NC(=O)Cn1c(=O)n(CCCC(=O)NC2CCN(Cc3ccccc3)CC2)c(=O)c2ccccc21,–,-10.3,–,4.11 µM (active)
CCn1cc(C2CC(=O)NC2=O)c2ccccc21 (stereo unspecified),15.1% (inactive),–,–,–
O=C(N/C(=C\c1ccccc1)C(=O)N1CCOCC1)c1ccco1,–,1.67,inactive,–
CCCc1cc(=O)oc2c(C)c(OCC(=O)NCCN3CCOCC3)ccc12,8.89% (inactive),19.4,–,–
CCO[C@H]1OC(C(=O)NCc2nc3ccccc3[nH]2)=C[C@@H](C2CCCCC2)[C@@H]1CCCO,-4.55% (inactive),-1.73,–,–
CC12COC3(C(=O)Nc4nccs4)CC1CCC32C (stereo unspecified),-0.803% (inactive),20.9,–,–
NC(=O)C1CCN(CC(O)CSc2ccccc2)CC1 (stereo unspecified),22.1% (inactive),–,–,–
COc1cc(C(=O)O)ccc1OCC(=O)N1CCOCC1,–,-12,inactive,–
O=C(COc1ccccc1)Nc1nc(-c2ccc(S(=O)(=O)N3CCOCC3)cc2)cs1,24.2% (inactive),-17.5,–,–
O=C(NC(Cc1ccccc1)C(=O)O)/C(=C\c1cccc([N+](=O)[O-])c1)NC(=O)c1ccco1 (stereo unspecified),–,–,inactive,–
COc1cccc(CC(=O)N(CCC2=CCCCC2)c2c(N)n(Cc3ccccc3)c(=O)[nH]c2=O)c1,24.1% (inactive),-11.8,–,–
COc1ccc(CNC(=O)c2cc(=O)c3cc(C)c(C)cc3o2)cc1,–,22.5,inactive,–
O=c1cc(NCc2ccco2)[nH]c(=O)n1-c1ccc(Br)cc1,1.04% (inactive),-12.2,–,–
Nc1ncc(Br)cc1S(=O)(=O)Nc1ccccc1F,–,–,inactive,–
Cc1cc(C)cc(N(CC(=O)O)S(=O)(=O)c2c(C)noc2C)c1,–,2.34,–,23.1 µM (active)
COc1cccc(NC(=O)C(C)Sc2nnc(C3CC3)n2C2CC2)c1 (stereo unspecified),-7.9% (inactive),-1.32,–,–
CC[n+]1c(C)sc2cc(C)ccc21,–,-15.5,inactive,–
CC(=O)c1sc(Nc2ccc(C)cc2)nc1C,3.82% (inactive),7.99,–,–
Cc1ccc(NC(=S)N2CCC(N(C)CC3CCCO3)CC2)cc1C (stereo unspecified),7.38% (inactive),5.03,–,–
O=C(O)CN1C(=O)SC(Nc2ccccc2)C1=O (stereo unspecified),5.61% (inactive),7.54,–,–
COc1cc(-c2nc(C(=O)NC3CCCCC3)cc3c2[nH]c2ccccc23)cc(OC)c1OC,–,13.2,–,13 µM (active)
C/C(=N/N=C1/NC(=O)CC(C(=O)Nc2ccccc2)S1)c1cccs1 (stereo unspecified),0.841% (inactive),1.13,–,–
Cc1cccc(NC(=O)CSc2nnc(CNC(=O)c3ccco3)o2)c1,–,-11.3,inactive,–
CCCn1c(N)c(N(CCOC)C(=O)/C=C/c2ccc(C(=O)OC)cc2)c(=O)[nH]c1=O,-7.54% (inactive),-4.64,–,–
Cc1ccc(S(=O)(=O)N2CCCCC2)cc1NC(=O)COC(=O)Cc1c(F)cccc1Cl,26.6% (inactive),10,–,–

SMILES,"lipid storage change, negative = inhibition",cell number change [%],outcome,Potency
C=CCOc1ccc(-c2nc3c(c(=O)[nH]c(=O)n3CCCC)n2C)cc1Br,-0.288% (inactive),12.1,–,–
CC(=O)c1ccc(NC(=O)/C(=C\c2cccs2)NC(=O)c2ccco2)cc1,–,17,inactive,–
CC12CCC(c3c(C(=O)O)nn(-c4ccc(F)cc4)c31)C2(C)C (stereo unspecified),–,-9.61,–,16.4 µM (active)
COc1ccc(OC)c(NC(=O)CN(Cc2ccc(Cl)cc2)S(C)(=O)=O)c1,-6.37% (inactive),1.52,–,–
CCN(CC)c1ccc(/C=C(/C#N)c2nc3ccccc3[nH]2)c(OC(C)C)c1,–,–,–,3.66 µM (active)
Cc1ccccc1-c1nc2sc3c(c2c(=O)o1)CCC3,2.37% (inactive),4.59,–,–
COc1cc(C=O)ccc1OC(=O)c1ccncc1,2.65% (inactive),-18.5,–,–
CN(Cc1ccccc1)CC(O)COc1ccc(CNCCOc2cccnc2)cc1 (stereo unspecified),9.6% (inactive),3.58,–,–
CC(C)(C)C(=O)NCCN1CCN(C(=O)C(C)(C)C)CC1,–,3.18,inactive,–
CCc1ccc(S(=O)(=O)/N=C2\C=C(Nc3ccc(O)cc3)C(=O)c3ccccc32)cc1,-100% (inactive),15.8,–,–
Cc1c(C(=O)NCC2CCCO2)oc2ccc(S(=O)(=O)N3CC(C)CC(C)C3)cc12 (stereo unspecified),16.1% [at 9.22 µM] (inactive),–,–,–
Cc1ccc(S(=O)(=O)CCC(=O)OCC(=O)N2CCc3ccccc32)cc1,-12.7% (inactive),-18.3,–,–
N#C/C(=C(/O)c1ccc([N+](=O)[O-])o1)c1nc2ccccc2[nH]1,-16.9% (inactive),-1.26,–,–
COc1cc(/C=C2\SC(=S)N(CCC(=O)Nc3cccc(O)c3)C2=O)cc(OC)c1OC,–,10.2,–,3.66 µM (active)
CCNC(=S)N1CCN=C1Nc1nc(C)cc(C)n1,-14.2% (inactive),8.32,–,–
COc1ccc(OC)c(NC(=O)COC(=O)c2c(C)noc2C)c1,–,-7.27,–,4.61 µM (active)
Cc1ccc(C(=O)Nc2cccc(C(F)(F)F)c2)cc1NC(=O)c1nccnc1N,–,-18.4,inactive,–
O=C(C1CC(=O)N(c2ccccc2)C1)N1CCN(C2=NS(=O)(=O)c3ccccc32)CC1 (stereo unspecified),–,–,inactive,–
COc1ccc(OC)c(Cc2nnc(CCC(=O)NC3CCCCC3)o2)c1,-8.81% (inactive),-6.11,–,–
CN(Cc1cnn(C)c1)C(=O)c1cc(COc2c(F)cccc2F)on1,13.2% (inactive),16.3,–,–
CN(C)S(=O)(=O)N1CCN(C(=O)c2ccccc2Cl)CC1,–,–,inactive,–
C=CCn1c(O)c(C=Nc2ccccc2)sc1=S,12.5% (inactive),8.83,–,–
Cc1ccc(NC(=O)CS(=O)CC(=O)NCCCc2ccccc2)cc1Cl (stereo unspecified),–,–,inactive,–
S=C(NCC1CCCO1)Nc1ccccc1 (stereo unspecified),-17.6% (inactive),-0.626,–,–
O=C(CNC(=O)c1cccs1)NCC(=O)OCc1ccc(F)cc1,–,-6.51,inactive,–

SMILES,"lipid storage change, negative = inhibition",cell number change [%],outcome,Potency
Cc1ccc(S(=O)(=O)N(C)C)cc1NC(=O)COC(=O)c1ccc(Cl)cc1,–,–,inactive,–
COc1ccc(-c2nc3c(n2O)CCC/C3=N\O)cc1,–,4.07,–,4.61 µM (active)
CCOC(=O)c1c(C)nc2ccccc2c1C,–,–,inactive,–
N#CC(C(=O)O)=C1CCCC1,–,-10.5,–,23.1 µM (active)
Cc1ccc(/C(O)=C2/C(=O)C(=O)N(CCN3CCOCC3)C2c2ccccn2)cc1 (stereo unspecified),–,–,–,29.1 µM (active)
Cc1cc(NC(=O)CCC(=O)N(CC(=O)NCC2CCCO2)c2ccc3c(c2)OCCO3)no1 (stereo unspecified),1.58% (inactive),10.4,–,–
OCCN(Cc1ccccc1)Cc1cccc(F)c1,4.72% (inactive),-7.51,–,–
O=C(/C=C/c1cccc([N+](=O)[O-])c1)Nc1ccc(NC(=O)c2cccs2)cc1,5.47% (inactive),5.37,–,–
CCCCCCCCOC(=O)C[N+](C)(C)C/C=C(/C)Cl,9.71% (inactive),5.17,–,–
CN(CC(=O)Nc1ccc(N2CCOCC2)cc1)C(=O)C12CC3CC(CC(C3)C1)C2,-1.21% (inactive),0.396,–,–
COc1ccc(-c2[nH]ncc2CN(C)C(C)c2cccs2)c(F)c1 (stereo unspecified),2.81% (inactive),8.77,–,–
CC(=O)CCC(=O)NC1CCCc2c1cnn2-c1ccc(C(C)(C)C)cc1 (stereo unspecified),–,-14.2,–,10.3 µM (active)
CC12C(=O)N(n3cnnc3)C(=O)C1C1C=CC2C1 (stereo unspecified),–,2.58,–,18.4 µM (active)
CCCN(CC(=O)Nc1ccccc1OC)C(=O)CCC(=O)c1ccc(F)cc1,–,-6.3,–,0.82 µM (active)
CCCCNCCOCCSc1ccc(Cl)cc1,-18.9% (inactive),-17.4,–,–
O=C(/C=C/c1cccc([N+](=O)[O-])c1)N1CCN(C(=O)c2ccco2)CC1,13.1% (inactive),23.6,–,–
CCOC(=O)C(NCCc1ccccc1F)(NC(C)=O)C(F)(F)F (stereo unspecified),6.2% (inactive),0.435,–,–
CN1C(=S)SC(C)(C)C1NO (stereo unspecified),5.34% (inactive),1.23,–,–
Cc1ccc(C23CC4CC(CC(C(=O)OCC(=O)N(C)C)(C4)C2)C3)cc1,7.97% (inactive),4.17,–,–
COc1nc(OC)nc(N2CCC(C(=O)Nc3cccc4ccccc34)CC2)n1,14.5% (inactive),-0.422,–,–
Cc1ccc2c(CN3CCOCC3)cc(=O)oc2c1,8.89% (inactive),3.55,–,–
O=[N+]([O-])c1ccc(S(=O)(=O)CC2CSc3nc4ccccc4n32)cc1 (stereo unspecified),–,-0.884,–,32.6 µM (active)
CCn1c(CCNC(=O)c2ccco2)nc2ccccc21,–,-11.3,inactive,–
